Source: PubChem BioAssay (National Center for Advancing Translational Sciences (NCATS))
A selection: hits, their analogues and other compounds. The true share with any hit is near 21%.
HCMV antiviral: blocks human cytomegalovirus replication; HFF cells, HCMV-luciferase reporter, 72 h; active compounds read low; activity change, negative = inhibition, % at 57.5 µM; 4.5% of 410,000 active; AID 1259415; in the data active = activity change below about -60%; inconclusive = no clear call, values can overlap the other calls; inactive = above about -39%; note: % is set by controls: 0 for no effect and ±100 for the full control effect
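Inhibition of viral replication was scored as loss of reporter luminescence in HFFs infected with HCMV-luciferase (MOI 1 PFU/cell) for 72 h; compounds tested at 2 doses, normalized to buffer and Salinomycin controls.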
HCV inhibitor: HCV inhibition; Huh7.5.1 HCVcc-Cre infection, luciferase reporter, 44 h; Potency, µM (doses to about 41.8 µM), inactives show at the highest dose activity change, negative = inhibition, hits mostly inhibitors; 3.4% of 340,000 active; note: potency is the fitted concentration of half-maximal effect; % is set by controls: 0 for no effect and ±100 for the full control effect
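Reporter virus HCVcc-Cre (~0.5 moi) infects cells exposed to compound; seeding density 1,000 cells/well with 4 h settling beforehand. Luminescence, 15 sec read, taken 44 h post-infection following a 15 min RT substrate incubation.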
Pf growth 48h: P. falciparum growth inhibition at 48 hours (one generation). P. falciparum luciferase growth in erythrocytes, 48 h. Potency, µM (doses to about 28.7 µM), for inactives: at the highest dose activity change, negative = inhibition, most hits filed as inhibitors. 5.9% of 310,000 active. AID 504832; note: potency is the fitted concentration of half-maximal effect; % is set by controls: 0 for no effect and ±100 for the full control effect
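Read-out is firefly luciferase luminescence from an integrated reporter in P. falciparum, so falling signal marks reduced parasite growth. Infected erythrocytes were at 2% hematocrit and 0.1% parasitemia (final) in Albumax-supplemented RPMI 1640.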
Pf growth 96h: P. falciparum growth inhibition at 96 hour, primary screen for plastid delayed-death inhibitors; P. falciparum luciferase reporter growth, 96 h; Potency, µM (top dose mostly 28.7 µM), without a hit: at the top dose activity change, negative = inhibition, actives largely listed as inhibitors; 6.9% of 320,000 active; note: potency is the fitted concentration of half-maximal effect; % is set by controls: 0 for no effect and ±100 for the full control effect
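Two parasite generations (96 h, 37 C, 5% CO2) of compound exposure in infected erythrocytes (0.05% parasitemia, 2% hematocrit). Luciferase-reporter P. falciparum; decreased luminescence indicates inhibited growth, aimed at apicoplast-acting delayed death.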
Cycloheximide cs: counter-screen for Shiga toxin inhibitors: cycloheximide protein synthesis inhibition; max response, %; 12% of 300,000 active; AID 2314; cell reporter, cycloheximide protein synthesis inhibition counterscreen; in the data active = max response mostly above about 13%, no sharp cut-off; inactive = mostly below about 14%; note: read at 38.3 µM for the half of the compounds with a filed dose; 0% is about no effect
Shiga inhibitor: Shiga toxin inhibition; Vero cells, Shiga toxin protein synthesis inhibition reporter; inhibition, % at 38.7 µM; 9.2% of 290,000 active; AID 2315; in the data active = inhibition mostly above about 28%, no sharp cut-off; inactive = mostly below about 43%; note: 0% is about no effect
* = called active by the depositor; i = inactive; ? = inconclusive; nt = not tested or not shown; [ ] = remark or other dose. Unless noted, calls come from the whole dose curve; as a rule, active = well fitted inhibition curve with a large enough effect; inconclusive = small, poorly fitted or top-dose-only effect, or another doubt; inactive = no such curve, though single readings can be large or run the other way.

SMILES | HCMV antiviral | HCV inhibitor | Pf growth 48h | Pf growth 96h | Cycloheximide cs | Shiga inhibitor
CCC(=O)NC(Nc1sc2c(c1C(=O)OC)CCC2)C(Cl)(Cl)Cl (centres undefined) | -24 | ? | ? | ? | -1 | -10
CCCCOCCCNc1ncnc2c1[nH]c1ccccc12 | ? | 8.9µM* | 7.4µM* | nt | -3 | -6
Cc1nn(-c2ccccc2)c(N)c1C(O)(C(F)(F)F)C(F)(F)F | -1 | 1% | 10% | 54% | 1 | 13
O=C(Nc1ccccc1F)Nc1ccccc1Br | -9 | 7% | 43% | -19% | 25* | 68*
COc1nc(N(C)C)nc(N(C#N)CCOC(C)=O)n1 | -9 | 5% | -8% | -8% | 0 | -25
COc1ccccc1C(=O)Nc1ccc2c(c1)OCO2 | 139 | 2% | nt | 157% | 43* | 61*
O=C(CSc1nc2ccccc2n1S(=O)(=O)c1ccccc1)N1CCCC1 | -26 | 6% | 55% | ? | 13* | 48*
Nc1nc2ccccc2n1C(=O)c1ccc(F)cc1 | -38 | -1% | 22% | 0% | 16* | 49
Cn1c(=O)c2c(nc(Br)n2Cc2ccc3ccccc3c2)n(C)c1=O | -14 | ? | nt | 5.2µM* | -4 | -19
CC(=O)Nc1ccc(SCc2ncc(-c3ccccc3)o2)cc1 | 57 | -28% | 165% | 285% | 44* | 90*
Cc1ccccc1C(=O)Nc1cccc(NC(=O)c2ncn[nH]2)c1 | 14 | 2% | 8% | -29% | 0 | 1
O=C(c1cc(C(=O)NCCc2ccccc2)c(=O)n(CCc2ccccc2)c1)c1cc(Cl)ccc1O | -15 | ? | 0.83µM* | 0.41µM* | -5 | -4
O=C(NCCCN1CCN(c2ccc(F)cc2)CC1)c1cccc(N2CCCC2=O)c1 | 11 | -6% | 12µM* | nt | 0 | -5
O=C(NCc1nc2ccccc2[nH]1)C1=C[C@@H](c2csc3ccccc23)C[C@@H](OCCCCO)O1 | -19 | -20% | 2.6µM* | 2.1µM* | -2 | -3
CCN(CC)c1ccc(N=Cc2c(O)n(-c3ccccc3C)c(=O)[nH]c2=O)cc1 | 72 | 18% | ? | 16% | 1 | 3
CCOc1ccccc1NC1c2ccccc2C(=O)N1c1ccc(C)cn1 (centres undefined) | 38 | -13% | nt | -16% | 7 | -3
Cc1cc(C)n2nc(SCC(=O)c3cc(C)n(CC4CCCO4)c3C)nc2n1 (centres undefined) | -70* | ? | ? | ? | 0 | 25
O=C1CCC(=O)N1c1ccc(-c2nc3sc4c(c3c(=O)o2)CCC4)cc1 | -5 | ? | 25% | 15% | 2 | 9
CCN(CC)S(=O)(=O)c1ccc(NC(=O)c2ccc(Cl)nc2)cc1 | -62* | -22% | ? | 4.7µM* | -2 | -5
N#CC(C#N)=C1C=C2C=C(N3CCCCC3)CCC2CC1 (centres undefined) | nt | -19% | -2% | 1% | -3 | -15
CCOC(=O)C1=C(C)NC(=S)NC1c1ccc(-c2cccc(Cl)c2C)o1 (centres undefined) | -9 | 6.3µM* | ? | 1% | -1 | -3
Cc1ccc(Cc2c(C)nc3nc(SCC(=O)NCCCN4CCCCC4)nn3c2C)cc1 | ? | ? | 1% | 0% | -3 | -4
COc1c(C(=O)Nc2ccc(Cc3ccncc3)cc2)ccc2ccccc12 | -33 | ? | ? | -5% | 20* | 96*
COc1ccc(C2=Nn3c(nc4sc(C(=O)Nc5cccc(C)c5)c(C)c4c3=O)SC2)cc1 | -6 | nt | nt | nt | nt | nt
CSc1ccc(Cl)c(C(=O)OCC(=O)N2CCN(c3ccccc3)CC2)c1 | ? | ? | 3% | 18% | nt | nt
SMILES | HCMV antiviral | HCV inhibitor | Pf growth 48h | Pf growth 96h | Cycloheximide cs | Shiga inhibitor
N=c1ccn(Cc2ccc([N+](=O)[O-])cc2)cc1 | 28 | ? | 4.1µM* | ? | 1 | 29
O=C(Nc1ccc2c(c1)C(=O)N(CC1CCCO1)C2=O)c1cccc(Br)c1 (centres undefined) | -12 | ? | nt | 33% | 25* | 115*
O=C(Nc1ccc2oc(-c3ccncc3)nc2c1)c1ccc([N+](=O)[O-])o1 | -102* | 10µM* | 6.6µM* | ? | 32* | 53*
CCOc1ccc(/C=N/N2C(C)CCCC2C)cc1 (centres undefined) | 14 | -1% | -10% | -6% | 37* | 50
CC1CCC(C(C)C)C(OC(=O)c2ccccc2N)C1 (centres undefined) | nt | nt | -21% | ? | -1 | -5
COc1ccc(NC(=O)CSc2nccn2C)c([N+](=O)[O-])c1 | 5 | 25% | 58% | 2% | 23* | 60*
CN(C(=O)COC(=O)c1ccc(Br)c(S(=O)(=O)N2CCOCC2)c1)C1CCCCC1 | -13 | -7% | nt | nt | nt | nt
COc1ccc(C2(CNC(=O)C(=O)Nc3ccccc3C)CCCC2)cc1OC | -9 | nt | nt | nt | nt | nt
O=C(Nc1ccc2c(c1)OCO2)c1ccc2nc[nH]c2c1 | 110 | -6% | nt | 40% | 52* | 68*
C/C(=N\NC(=O)CNC(=O)c1cccs1)c1ccc(Cl)c(Cl)c1 | -37 | ? | 14% | 7% | -3 | 1
CC(O)CNCCNCc1cccs1 (centres undefined) | -18 | 31% | 6%[5.75 µM] | 4% | 6 | 14
Cc1ccc(OCCNC(=O)Cn2cnc3c(=O)n(C)c(=O)n(C)c32)cc1C | 13 | 10% | -8% | -3% | -4 | 4
CCCc1c(C(=O)NNc2cc(C(F)(F)F)ccc2Cl)cnn1-c1ccccc1 | -66* | ? | ? | ? | 1 | -6
CCCCn1c(N)c(N(CCOC)C(=O)COC(=O)CNC(=O)c2ccc(Cl)c(Cl)c2)c(=O)[nH]c1=O | 12 | 13% | nt | nt | nt | nt
COc1ccc(NC(=O)Nc2ccccc2F)cc1 | 85 | -12% | nt | 324% | 32* | 47
Cn1c(CC(=O)Nc2ccccc2F)nnc1SCC(=O)NC1=NCCS1 | 64 | 15% | 23% | 37% | -4 | -7
CCOc1ccccc1NC(=O)COc1ccc2ccc(=O)oc2c1 | -1 | -23% | 6% | ? | -3 | -9
CN(c1ccc(C(=O)Nc2ccc3c(c2)OCCO3)cc1)S(C)(=O)=O | -17 | -23% | nt | 179% | 31* | 59*
CCOC(=O)Cn1c(CN2CCN(c3ccc(OC)cc3)CC2)nc2c1c(=O)[nH]c(=O)n2C | 10 | nt | nt | nt | nt | nt
Cc1ccc(-c2csc(NC(=O)CN3CCOCC3)n2)cc1 | ? | ? | -6% | -2% | 1 | 11
Cc1cc(C=C(C#N)C#N)c(C)n1-c1ccccc1 | 63 | ? | -2% | -4% | 22* | 108*
Cc1cc(OCCCCCN2CCCC2)ccc1Cl | -15 | 10µM* | ? | -44%[5.75 µM] | 11 | -4
CN=c1c([N+](=O)[O-])nn(-c2ccc3c(c2)OCCO3)n1O | ? | ? | 42% | 13% | 32* | 61*
COc1ccc(C)c2sc(NC(=O)c3ccc(S(=O)(=O)N4CCOCC4)cc3)nc12 | 43 | nt | nt | nt | nt | nt
